A selection: hits, their analogues and other compounds. The true share with any hit is near 2.8%.
PAFAH1B2 FP inh = inhibitors of human PAFAH1B2. P68402. recombinant PAFAH1B2, FP-rhodamine activity probe, fluorescence polarization. inhibition, % at 3.39 µM. hit rate 1.2% among 340,000. AID 492953;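 active means inhibition above the mean of all tested compounds plus 3 SD, cut at about 24% in these data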;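 further: 0% = enzyme with DMSO and 100% = wells lacking PAFAH1B2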
Target sequence (P68402 whole entry, looked up): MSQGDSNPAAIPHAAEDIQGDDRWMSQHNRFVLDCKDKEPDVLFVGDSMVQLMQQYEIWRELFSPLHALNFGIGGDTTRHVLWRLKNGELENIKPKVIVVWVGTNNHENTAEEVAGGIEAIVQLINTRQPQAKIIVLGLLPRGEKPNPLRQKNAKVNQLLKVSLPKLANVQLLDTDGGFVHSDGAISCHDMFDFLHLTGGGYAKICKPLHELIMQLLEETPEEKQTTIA
HTRA1 inhibitor = blocks human HTRA1 serine peptidase; inhibition, % at 5.96 µM; hit rate 0.5% among 340,000; recombinant HTRA1, FP-rhodamine activity-based probe, fluorescence polarization; Q92743; in the data active means inhibition above about 36%;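 further: 0% = enzyme with DMSO and 100% = wells lacking enzyme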
Target sequence (Q92743 whole entry, looked up): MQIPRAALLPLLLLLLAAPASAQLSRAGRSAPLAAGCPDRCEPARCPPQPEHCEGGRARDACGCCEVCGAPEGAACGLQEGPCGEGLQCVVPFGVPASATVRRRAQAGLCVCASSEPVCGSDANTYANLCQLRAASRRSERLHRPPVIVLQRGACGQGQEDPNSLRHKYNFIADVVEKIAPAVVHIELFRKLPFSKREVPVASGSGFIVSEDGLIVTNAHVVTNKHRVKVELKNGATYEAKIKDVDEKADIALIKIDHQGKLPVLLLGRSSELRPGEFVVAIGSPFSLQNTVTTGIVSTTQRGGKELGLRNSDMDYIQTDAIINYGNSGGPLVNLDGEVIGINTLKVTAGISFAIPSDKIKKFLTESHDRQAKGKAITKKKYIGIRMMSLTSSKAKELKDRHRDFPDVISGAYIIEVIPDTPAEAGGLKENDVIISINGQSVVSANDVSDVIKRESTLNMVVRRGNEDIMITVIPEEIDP
PAFAH2 FP inh = inhibitors of human PAFAH2 | AID 492956 | recombinant PAFAH2, FP-rhodamine activity probe, fluorescence polarization | inhibition, % at 3.39 µM | hit rate 0.99% among 340,000 | Q99487;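 active means inhibition above the mean over all tested compounds plus 3 SD, cut at about 30% in these data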;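 further: inhibitors block probe labeling of enzyme so polarization drops; 0% = enzyme with DMSO and 100% = wells lacking PAFAH2 protein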
pPAFAH inh = inhibitors of human plasma PAF acetylhydrolase (pPAFAH). hit rate 1.5% among 330,000. AID 463082. inhibition, % at 3.39 µM. recombinant pPAFAH, FP-rhodamine probe fluorescence polarization;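 active means inhibition above the mean inhibition across the screen plus 3 SD, cut at about 25% in these data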;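 further: inhibitors block binding of the rhodamine activity-based probe so polarization drops; 0% = enzyme with DMSO and 100% = wells lacking pPAFAH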
DAGLB inhibitor = blocks human DAGLB lipase activity. Q8NCG7. HEK293T DAGLB membrane lysate, EnzChek fluorogenic substrate. inhibition, % at 5.17 µM. hit rate 0.059% among 340,000. AID 504411; in the data active means inhibition above about 34%;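 further: 0% = enzyme with vehicle and 100% = wells lacking enzyme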
PAFAH1B3 FP inh = PAFAH1B3 (human) inhibition. recombinant PAFAH1B3, FP-rhodamine probe, fluorescence polarization. inhibition, % at 3.39 µM. hit rate 0.28% among 340,000. AID 492972;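 active means inhibition above the screen-wide average of all tested compounds plus 3 SD, cut at about 25% in these data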;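 further: 0% = enzyme with DMSO only and 100% = wells lacking PAFAH1B3 protein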
* = called active by the depositor.

Screening COc1ccc(-c2oc(=O)c3cc(OC)c(OC)cc3c2-c2ccc3c(c2)OCO3)cc1 returned PAFAH1B2 FP inh 0.2, HTRA1 inhibitor 4.5, PAFAH2 FP inh -6.5, pPAFAH inh 26.6*, DAGLB inhibitor -8.8 and PAFAH1B3 FP inh -6.9.
`COc1ccc(NC(=O)COC(=O)c2ccc3ccccc3n2)cc1` gave PAFAH1B2 FP inh -1.6, HTRA1 inhibitor 3.1, PAFAH2 FP inh 6.4, pPAFAH inh 17.7, DAGLB inhibitor -6.3 and PAFAH1B3 FP inh 2.6.
Screening COc1ccc2nc(SCC(=O)Nc3nccs3)[nH]c2c1 returned PAFAH1B2 FP inh 0.3, HTRA1 inhibitor -7.3, PAFAH2 FP inh 0.2, pPAFAH inh -1.7, DAGLB inhibitor -1.0 and PAFAH1B3 FP inh 13.2.
For COC(=O)c1ccccc1NC(=O)COC(=O)/C=C/c1cccs1 the results were PAFAH1B2 FP inh 0.6, HTRA1 inhibitor -1.7, PAFAH2 FP inh 17.0, pPAFAH inh 1.3, DAGLB inhibitor -17.1 and PAFAH1B3 FP inh -1.0.
For Cc1ccc(C(=O)Nc2ccc(Cl)cc2C)c(Cl)c1 the results were PAFAH1B2 FP inh 3.3, HTRA1 inhibitor 4.9, PAFAH2 FP inh 0.9, pPAFAH inh 3.7, DAGLB inhibitor -3.3 and PAFAH1B3 FP inh 0.3.
For COc1cccc2c(=O)c3cccc(N)c3[nH]c12 the results were PAFAH1B2 FP inh 0.1, HTRA1 inhibitor 31.6, PAFAH2 FP inh 9.8, pPAFAH inh 30.9*, DAGLB inhibitor 13.5 and PAFAH1B3 FP inh 11.5.
Screening Cc1ccc(SCC(=O)OCC(=O)N(C)C2CCS(=O)(=O)C2)cc1C (stereo not drawn) returned PAFAH1B2 FP inh 3.9, HTRA1 inhibitor 0.1, PAFAH2 FP inh -11.1, pPAFAH inh 24.6*, DAGLB inhibitor 3.9 and PAFAH1B3 FP inh 6.8.
`O=C(NNS(=O)(=O)c1ccc2ccccc2c1)c1cc(-c2ccccn2)nc2ccccc12` gave PAFAH1B2 FP inh 26.0*, HTRA1 inhibitor -7.8, PAFAH2 FP inh -5.9, pPAFAH inh 1.7, DAGLB inhibitor 1.5 and PAFAH1B3 FP inh 7.6.
For CCOc1ccc(OCCSc2nc3ccccc3c(=O)[nH]2)cc1 the results were PAFAH1B2 FP inh 31.1*, HTRA1 inhibitor -1.1, PAFAH2 FP inh 3.5, pPAFAH inh 2.9, DAGLB inhibitor -2.3 and PAFAH1B3 FP inh -6.1.
COC(=O)c1ccccc1CSc1nsc(/C=C/N(C)C)c1C#N was read as PAFAH1B2 FP inh 4.0, HTRA1 inhibitor -5.9, PAFAH2 FP inh -1.2, pPAFAH inh 28.2*, DAGLB inhibitor -0.3 and PAFAH1B3 FP inh 6.2.
For CCOC(=O)N1CCN(C(=O)c2ccccc2NC(=O)COc2ccccc2)CC1 the results were PAFAH1B2 FP inh 49.2*, HTRA1 inhibitor 14.3, PAFAH2 FP inh -4.0, pPAFAH inh 3.2, DAGLB inhibitor -0.2 and PAFAH1B3 FP inh -1.4.
For Cn1c(CNc2cccc(Cl)c2)nnc1SCC#N the results were PAFAH1B2 FP inh -0.1, HTRA1 inhibitor 2.4, PAFAH2 FP inh -0.7, pPAFAH inh 7.0, DAGLB inhibitor 2.2 and PAFAH1B3 FP inh 5.4.
`O=C(CCCCCNC(=O)N1CCn2c1nc1ccccc12)N[C@@H](Cc1ccccc1)C(=O)O` gave PAFAH1B2 FP inh -4.1, HTRA1 inhibitor 3.5, PAFAH2 FP inh 10.4, pPAFAH inh 3.0, DAGLB inhibitor -3.0 and PAFAH1B3 FP inh 7.1.
For CCOC(=O)c1cc(C)sc1NC(=O)CN1CCN(C(=O)c2ccco2)CC1 the results were PAFAH1B2 FP inh 0.6, HTRA1 inhibitor -10.5, PAFAH2 FP inh 4.4, pPAFAH inh 26.2*, DAGLB inhibitor 1.1 and PAFAH1B3 FP inh 5.3.
For COc1ccc2c(CC(=O)NCc3ccc4c(c3)OCO4)coc2c1 the results were PAFAH1B2 FP inh 3.1, HTRA1 inhibitor -8.6, PAFAH2 FP inh -0.7, pPAFAH inh 31.8*, DAGLB inhibitor 2.5 and PAFAH1B3 FP inh -13.1.
O=C(NCCSc1ccccc1)c1ccccc1F was read as PAFAH1B2 FP inh 5.3, HTRA1 inhibitor 0.2, PAFAH2 FP inh 2.3, pPAFAH inh 0.7, DAGLB inhibitor -3.3 and PAFAH1B3 FP inh 0.9.
`O=C1CC(c2cccs2)Cc2nc(NC(=O)C3CC3)ncc21` (stereo not drawn) gave PAFAH1B2 FP inh 4.5, HTRA1 inhibitor 3.2, PAFAH2 FP inh 4.2, pPAFAH inh 2.1, DAGLB inhibitor -1.7 and PAFAH1B3 FP inh 7.5.
Screening Cc1c(C)c2ccc(OCC(=O)N3CCOCC3)c(C)c2oc1=O returned PAFAH1B2 FP inh -2.5, HTRA1 inhibitor -0.7, PAFAH2 FP inh -5.7, pPAFAH inh 1.3, DAGLB inhibitor 0.7 and PAFAH1B3 FP inh 1.3.
COc1ccccc1C1=NOC(Cn2c(NCCOCCO)nc3c2c(=O)n(C)c(=O)n3C)C1 (stereo not drawn) was read as pPAFAH inh -1.7.
CC1CCN(S(=O)(=O)c2ccc3c(c2)CCN3C(=O)CCC(=O)O)CC1 was read as PAFAH1B2 FP inh 26.4*, HTRA1 inhibitor 7.8, PAFAH2 FP inh 0.9, pPAFAH inh 2.3, DAGLB inhibitor 0.3 and PAFAH1B3 FP inh 10.7.
For COc1ccccc1OCC(=O)OC/C(O)=C(\C#N)c1nc2ccccc2[nH]1 the results were PAFAH1B2 FP inh 2.3, HTRA1 inhibitor 13.5, PAFAH2 FP inh -4.5, pPAFAH inh 6.3, DAGLB inhibitor 0.3 and PAFAH1B3 FP inh 10.0.
For Cc1ccccc1C(=O)NNC(=S)Nc1cccc(C(F)(F)F)c1 the results were PAFAH1B2 FP inh 5.3, HTRA1 inhibitor 5.6, PAFAH2 FP inh -2.3, pPAFAH inh 11.5, DAGLB inhibitor 2.8 and PAFAH1B3 FP inh 3.9.
Screening O=C(COc1ccccc1[N+](=O)[O-])NCCC1=CCCCC1 returned PAFAH1B2 FP inh 11.1, HTRA1 inhibitor -5.7, PAFAH2 FP inh -1.3, pPAFAH inh 4.9, DAGLB inhibitor -4.7 and PAFAH1B3 FP inh 5.5.
Screening Cc1nc(CSc2nsc(/C=C/N(C)C)c2C#N)cs1 returned PAFAH1B2 FP inh 0.1, HTRA1 inhibitor -35.0, PAFAH2 FP inh 0.4, DAGLB inhibitor -2.3 and PAFAH1B3 FP inh -4.9.
Screening CC(C)(C)c1ccc(OCC(=O)NNC(=S)NC(=O)c2ccco2)c(Br)c1 returned PAFAH1B2 FP inh 18.2, HTRA1 inhibitor -7.8, PAFAH2 FP inh -11.1, pPAFAH inh 4.2, DAGLB inhibitor 2.2 and PAFAH1B3 FP inh 2.2.
For N#Cc1c(C(F)(F)F)cc(=O)n2c1[nH]c1ccccc12 the results were PAFAH1B2 FP inh 5.5, HTRA1 inhibitor 0.0, PAFAH2 FP inh 7.3, DAGLB inhibitor 4.3 and PAFAH1B3 FP inh 19.1.
For N#Cc1c(SC(C(=O)O)c2ccccc2)nc2c(c1-c1cccs1)CCCC2 (stereo not drawn) the results were PAFAH1B2 FP inh 26.9*, HTRA1 inhibitor -27.1, PAFAH2 FP inh -2.0, pPAFAH inh 19.9, DAGLB inhibitor 12.7 and PAFAH1B3 FP inh 11.0.
